# Results filed as inconclusive are left out. A call without a number means that no potency is given here. Calls of active or inactive are those of the source. The call rests on the fitted dose curve; in most records, active means well fitted cell-killing curve with a large enough effect; inconclusive means small, poorly fitted or top-dose-only effect; inactive means no such curve, though single readings can be large or run the other way. Where a SMILES comes first, the peptide text is derived from it. [ ]: non-standard residue; d: D form. pGlu = O=C1CC[C@@H](C(=O)O)N1
# Assay: qHTS of pediatric cancer cell lines to identify multiple opportunities for drug repurposing: Primary screen for A673 cells (AID 1347092); further: nearly all actives have a fitted effect of over 45% in size
# Details: A673 Ewing sarcoma viability, CellTiter-Glo ATP luminescence, 48 h; series mostly up to 46 µM
# Method in brief: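 Cell viability of A673 measured by CellTiter-Glo ATP luminescence after 48 hours compound exposure. Dilution series spanned 0.78 nM to 46 µM (MIPE, 11-point) or 0.59 nM to 46 µM (NPC, 8-point); bortezomib 2.3 uM positive control.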
# Potency means the concentration at half of the fitted maximal effect.
row,SMILES,Potency
1,Cc1ccc(-c2ccccc2C#N)cc1,inactive
2,CC(=O)Oc1ccc(C2(c3ccc(OC(C)=O)cc3)Oc3ccccc3NC2=O)cc1,13.3 µM (active)
3,Cc1c(N)cccc1C(F)(F)F,inactive
4,O=C(c1ccco1)N1CCNCC1,inactive
5,Nc1ncnc2c1ncn2Cc1c(F)cccc1Cl,inactive
6,CCN(CC)CC(=O)OCC(=O)[C@@]1(O)CC[C@H]2[C@@H]3CCC4=CC(=O)CC[C@]4(C)[C@H]3[C@@H](O)C[C@@]21C,inactive
7,CC(=O)N(CC(=O)N(C)C)c1ccccc1,inactive
8,CCCCCN(CCCOC)C(=O)C(CCC(=O)O)NC(=O)c1ccc(Cl)c(Cl)c1 (configuration not stated),inactive
9,COc1ccc2c(c1)c(CC(=O)OC/C=C(\C)CC/C=C(\C)CCC=C(C)C)c(C)n2C(=O)c1ccc(Cl)cc1,inactive
10,CC(C)OP(=O)(CP(=O)(OC(C)C)OC(C)C)OC(C)C,inactive
11,N#Cc1cc(NC(=O)C(=O)O)c(Cl)c(NC(=O)C(=O)O)c1,inactive
12,CN1C(CSCC(F)(F)F)Nc2cc(Cl)c(S(N)(=O)=O)cc2S1(=O)=O (configuration not stated),inactive
13,CN1C(=O)c2ccccc2C1=O,inactive
14,CN1N=C(C(N)=O)CCC1=O,inactive

# Assay: qHTS of pediatric cancer cell lines to identify multiple opportunities for drug repurposing: Primary screen for SK-N-MC cells (AID 1347093)
# Details: SK-N-MC viability, CellTiter-Glo luminescence, 48 h; series mostly up to 46 µM
# Method in brief: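 Metabolically active cells were quantified by ATP-dependent luminescence (CellTiter-Glo, 15 min at room temperature) following 48 h treatment. Cells had been plated at 500-1,000 per well and settled for 5 h beforehand.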
row,SMILES,Potency
1,Cc1ccc(C(C)OC(=O)C2(C)CCC(C(=O)O)C2(C)C)cc1 (configuration not stated),inactive
2,Cc1cc(O)c2c(O)c3c(O)cccc3cc2c1,inactive
3,CCCCCCn1c(=O)c2c(ncn2C)n(C)c1=O,inactive
4,O=c1[nH]c2ccccc2c(=O)n1CCCl,inactive
5,CCc1cccc2c(CCO)c[nH]c12,inactive
6,C#CC(C)(CC)OC(=O)c1ccccc1C(=O)O (configuration not stated),inactive
7,C[N+]1(CC2COC(c3ccccc3)(c3ccccc3)O2)CCCCC1 (configuration not stated),inactive
8,[O-][n+]1cccc(/C(Cl)=N/OC[C@@H](O)CN2CCCCC2)c1,inactive
9,C[C@H]1C[C@H]2[C@@H]3CCC4=CC(=O)C=C[C@]4(C)[C@H]3C(=O)C[C@]2(C)[C@@]1(O)C(=O)CO,inactive
10,CCNC(=O)[C@@H]1CCCN1C(=O)[C@H](CCCN=C(N)N)NC(=O)[C@H](CC(C)C)NC(=O)CNC(=O)[C@H](Cc1ccc(O)cc1)NC(=O)[C@H](CO)NC(=O)[C@H](Cc1c[nH]c2ccccc12)NC(=O)[C@H](Cc1cnc[nH]1)NC(=O)[C@@H]1CCC(=O)N1 ([pGlu]HWSYGLRP-NHEt),inactive
11,CC(=O)N[C@@H](CO)C(=O)N[C@@H](CC(=O)O)C(=O)N[C@@H](CCCCN)C(=O)N1CCC[C@H]1C(=O)O (Ac-SDKP-OH),inactive
12,Cc1cc(CCCOc2c(C)cc(-c3noc(C(F)(F)F)n3)cc2C)on1,inactive
13,Nc1ccc(C(=O)N2CC3CC(CN(Cc4ccccc4)C3)C2)cc1,inactive
14,Cc1ccc(/C=N/n2c(-c3ccccc3)csc2=S)cc1,inactive
15,Cc1ccc(-c2ccccc2C#N)cc1,inactive
16,Cc1c(N)cccc1C(F)(F)F,inactive
17,O=C(c1ccco1)N1CCNCC1,inactive
18,Nc1ncnc2c1ncn2Cc1c(F)cccc1Cl,inactive
19,CC(=O)N(CC(=O)N(C)C)c1ccccc1,inactive
20,C#Cc1ccc(-c2ccccc2F)cc1,inactive
21,CCCCCN(CCCOC)C(=O)C(CCC(=O)O)NC(=O)c1ccc(Cl)c(Cl)c1 (configuration not stated),inactive
22,COc1ccc2c(c1)c(CC(=O)OC/C=C(\C)CC/C=C(\C)CCC=C(C)C)c(C)n2C(=O)c1ccc(Cl)cc1,inactive
23,COc1ccc(-n2nc(CCC(=O)N(C)O)cc2-c2ccc(Cl)cc2)cc1,23.7 µM (active)
24,CC(C)OP(=O)(CP(=O)(OC(C)C)OC(C)C)OC(C)C,inactive
25,N#Cc1cc(NC(=O)C(=O)O)c(Cl)c(NC(=O)C(=O)O)c1,inactive
26,CN1C(CSCC(F)(F)F)Nc2cc(Cl)c(S(N)(=O)=O)cc2S1(=O)=O (configuration not stated),inactive
27,CN1C(=O)c2ccccc2C1=O,inactive
28,CN1N=C(C(N)=O)CCC1=O,inactive
